According to ChEMBL document CHEMBL3988442, “University of Dundee, Small-Polar-MMV Screening Library” (2021):
The whole screen tested about 48,000 compounds, of which about 13,000 (27%) showed an effect of 50% or more. This is one part of the list.

test system: Wolbachia pipientis; test: Anti-Wolbachia Cell-Based Screen; format: functional; set-up: scale not given: in the data most compounds retested in dose-response had high values; conditions: 5 µM

Point of comparison: `COc1ccc2c(c1)OCC(Cc1ccc(N(C)C)nc1)C2` (stereo unspecified), “Percent Effect” value -17.41%. Against it:
- COCc1noc(C2(c3cccc(Cl)c3)CCOCC2)n1 — higher, -3.313%
- CC(=O)N1CCNCC1c1cccc(C(=O)N(C)C)c1 (stereo unspecified) — higher, -10.2%
- COC(=O)c1cccc(CNC(=O)NCCC(F)(F)F)c1 — higher, -12.97%
- CN(C)C(=O)c1cccc(C2CNCCN2C)c1 (stereo unspecified) — higher, 117.5%
- CNC(=O)c1cccc(C2CNCCN2C)c1 (stereo unspecified) — lower, -21.17%
- COC(=O)c1cccc(C2CNCCN2C)c1 (stereo unspecified) — higher, 77.97%
- COC(=O)c1cccc(CNC(=O)CCC(F)(F)F)c1 — higher, -15.88%
- COC(=O)c1ccc2ccn(CC3CCNC3)c(=O)c2c1 (stereo unspecified) — higher, -6.108%
- COC(=O)c1cccc(C2CNCCN2C(C)=O)c1 (stereo unspecified) — higher, 103.9%
- COCCN1CCN(Cc2cccc(C(=O)N(C)C)c2)CC1C (stereo unspecified) — higher, -4.413%
- O=C(NCCc1ccncc1)c1ccc(N2CCOCC2)cc1 — higher, -6.093%
- Cn1cc(C(=O)NCc2ccc(N3CCNC(=O)C3)c(F)c2)cn1 — lower, -29.09%
- CC(C)CCC(=O)N1CCN(C(=O)c2ccc3nccn3c2)CC1 — higher, -6.791%
- CCC(=O)Nc1cccc(C(=O)NCCC2=CSC3=NCCCN23)c1 — higher, 108.7%
- CNc1cc(C(=O)NCCC2=CSC3=NCCCN23)ccn1 — higher, 99.62%
- CC(C)(O)CCc1cccc(C(=O)NCCC2=CSC3=NCCCN23)c1 — higher, 99.07%
- CNc1cc(C(=O)N2CCC3(CC2)Nc2ccccc2NC3=O)ccn1 — higher, 27.99%
- O=C(NC1=NCCCN1c1ccc(Cl)cc1)c1cccc(Cl)c1 — higher, 17.77%
- CNc1cc(C(=O)N2CCCCC2CCn2ccnc2C)ccn1 (stereo unspecified) — higher, 14.21%
- CC(C)(O)CCc1cccc(C(=O)NCc2nccs2)c1 — higher, 1.829%
- CC(=O)N1CCOC(CNC(=O)c2cccc(CCC(C)(C)O)c2)C1 (stereo unspecified) — higher, 13.88%
- CCOc1ccc(N2CCCN=C2NC(=O)c2cccc(Cl)c2)cc1 — higher, -0.7192%
- c1ccc(Cn2ccnc2CNC2CCCOc3ccccc32)cc1 (stereo unspecified) — higher, -11.7%
- COC(=O)C(C)CN(C)S(=O)(=O)c1c(Br)cc2[nH]c(=O)oc2c1Cl (stereo unspecified) — higher, 24.19%
- Cc1cccc(N(CCC(N)=O)C(=O)c2cc(-n3cccn3)ccn2)c1 — lower, -21.32%
- CC1c2ncc(CNC(=O)C3CC3)n2CCN1Cc1nccs1.O=C(O)C(F)(F)F (stereo unspecified) — higher, 120.4%
- CC1c2ncc(CNC(=O)C3CC3)n2CCN1Cc1ccsc1.O=C(O)C(F)(F)F (stereo unspecified) — higher, 96.09%
- O=C(NCc1cn2c(n1)CN(Cc1ccncc1)CC2)C1CCC1.O=C(O)C(F)(F)F.O=C(O)C(F)(F)F — higher, -6.264%
- CC1c2ncc(CNC(=O)C3CC3)n2CCN1Cc1ccccn1.O=C(O)C(F)(F)F.O=C(O)C(F)(F)F (stereo unspecified) — higher, 93.52%
- Cc1ncsc1CN1CCn2c(COCC3CC3)cnc2C1C.O=C(O)C(F)(F)F (stereo unspecified) — higher, 6.232%
- O=C(NCc1cn2c(n1)CN(Cc1ccccn1)CC2)C1CCC1.O=C(O)C(F)(F)F.O=C(O)C(F)(F)F — higher, -6.874%
- CC1c2ncc(CNC(=O)C3CC3)n2CCN1Cc1cnn(C)c1.O=C(O)C(F)(F)F.O=C(O)C(F)(F)F (stereo unspecified) — higher, -12.81%
- CC1c2ncc(CNC(=O)C3CC3)n2CCN1Cc1ccncc1.O=C(O)C(F)(F)F.O=C(O)C(F)(F)F (stereo unspecified) — higher, 104.7%
- N#Cc1cn(CCCN2CCc3ccccc3C2)c(=O)[nH]c1=O — higher, -8.057%
- CC(=O)NC[C@H]1COCc2nc3cc(S(C)(=O)=O)ccc3n21 — lower, -22.59%
- Cc1nc(COCc2cnc3n2CCN(CC2CCC2)C3C)cs1.O=C(O)C(F)(F)F (stereo unspecified) — higher, -9.854%
- CC1c2ncc(CNC(=O)C3CC3)n2CCN1Cc1cccnc1.O=C(O)C(F)(F)F.O=C(O)C(F)(F)F (stereo unspecified) — higher, 100.5%
- CC1c2ncc(CNC(=O)C3CC3)n2CCN1CC1CCC1.O=C(O)C(F)(F)F (stereo unspecified) — higher, 88.49%
- COCc1cnc2n1CCN(C1CCC1)C2C.O=C(O)C(F)(F)F (stereo unspecified) — higher, 11.12%
- COc1cccc2c1OCC(CNC(=O)CCCN1CCOCC1)C2 (stereo unspecified) — higher, 2.111%
- CS(=O)(=O)NCc1cc2n(n1)CCCN(Cc1cccc(C#N)c1)C2 — higher, 3.455%
- O=C(NCCSCc1ccc(Br)s1)C1CCCN(c2cnccn2)C1 (stereo unspecified) — higher, 1.609%
- CN(C1CCN(c2ccccn2)CC1)S(=O)(=O)c1cccs1 — higher, -12.42%
- CCc1ccc(S(=O)(=O)NCC2CCN(c3cnccn3)CC2)s1 — higher, 118.2%
- CC(CNC(=O)N1CCN(c2cnccn2)CC1)Cc1cccs1 (stereo unspecified) — higher, -7.53%
- O=S(=O)(NCC1CCN(c2cnccn2)CC1)c1cccs1 — higher, 107.7%
- Cc1nn(C)c(C)c1CN(C)C1CCN(c2ncnc3[nH]cnc23)CC1 — higher, 0.8279%
- CC(=O)Nc1ccc(C(=O)N2CCOc3nc(C)ccc32)cc1 — higher, -10.66%
- COC(=O)CCC(=O)N1CCc2nc(C(=O)N(C)C)sc2CC1 — lower, -18.4%
- Cc1cc(Nc2ccccn2)nc(C2CCCN(CCO)C2)n1.O=CO (stereo unspecified) — higher, 136%
- Cn1ncc2c(N3CCN(CCO)CC3)nc(C3CCCC3)nc21 — higher, 1.132%
- Cc1cc(Nc2cnccn2)nc(C2CCCN(CCO)C2)n1 (stereo unspecified) — higher, 125%
- Cc1cc(O)nc(C2CCCN(CCO)C2)n1 (stereo unspecified) — higher, 175.9%
- Cc1cc(Nc2ncccn2)nc(C2CCCN(CCO)C2)n1 (stereo unspecified) — higher, 168.6%
- CSCCC1c2nc[nH]c2CCN1Cc1ccnc2ccccc12 (stereo unspecified) — higher, 14.89%
- COCCCN1CCC(NC(=O)C(C)C)CC1 — higher, 12.3%
- Cc1noc(C)c1CNc1c(N2CCCC2)cccc1N1CCCC1 — higher, 3.451%
- Cn1cc(N2CCCC(Nc3ccc4c(c3)NC(=O)CC4)C2=O)cn1 (stereo unspecified) — higher, -4.573%
- COCC(=O)N1CCN(C(C)c2ncc(-c3ccccc3)o2)CC1 (stereo unspecified) — higher, 108.5%
- Cc1ccc(-c2ncc(CN3CCN(C(=O)N(C)C)CC3)s2)o1 — higher, 25.76%
- O=C(CCCc1ncc(-c2ccccc2)o1)N1CCN(CCO)CC1 — higher, -1.483%
- CN(C)C(=O)N1CCN(C(=O)Nc2nc(-c3ccccc3)ns2)CC1 — higher, -9.811%
- CC(c1ncc(C(C)(C)C)o1)N1CCN(c2ccncc2)CC1 (stereo unspecified) — higher, -9.491%
- CC(c1ncc(-c2ccccc2)o1)N1CCN(C(=O)C(C)(C)C)CC1 (stereo unspecified) — higher, 102.5%
- CCS(=O)(=O)N1CCN(C(C)c2ccccc2OC)CC1 (stereo unspecified) — higher, 10.43%
- CCN1CCN(C(=O)NC(C)c2noc(-c3ccccc3)n2)CC1 (stereo unspecified) — higher, 0.3597%
- CCS(=O)(=O)N1CCN(C(C)c2ncc(-c3ccccc3)o2)CC1 (stereo unspecified) — higher, 106.9%
- COCC(=O)N1CCN(C)c2ncccc2C1 — higher, 4.839%
- CC(c1ncc(C(C)(C)C)o1)N1CCN(Cc2ccco2)CC1 (stereo unspecified) — higher, 19.54%
- CC(c1ncc(-c2ccccc2)o1)N1CCN(C(=O)N(C)C)CC1 (stereo unspecified) — higher, 106.8%
